Experimental data as given in article PMC5540273 (PLoS ONE, 2017).

Tested on: T1, DCAMKL2
T1 construct: gene DCLK2
Conditions: concentration: 1 μM, replicates: in singlicate; n = 1
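Further: KINOMEscan kinase panel screen.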

Going from `O=C(c1ccc(-c2cc(-c3c[nH]nc3-c3ccccn3)ccn2)cc1)N1CCOCC1` [GW812171] to `N#Cc1ccc(-c2cc(-c3c[nH]nc3-c3ccccn3)ccn2)cc1` [GW693028], the “%Inh” value rises from 0% to 17%.

First: CC(=O)Nc1ccc(COc2ccc(Nc3ccnc4cc(-c5ccccn5)ccc34)cc2)cc1.Cl [GW440148]
Second: COc1ccc(COc2cc(-n3cnc4ccccc43)sc2C(N)=O)cc1 [GSK1024304]
The “%Inh” value of the first is lower: 0% for the first, 8% for the second.

Going from `O=C(NOCC1CC1)c1ccc(F)c(F)c1Nc1ccc(I)cc1Cl` to `Cc1ccc(C(=O)NCC(N)=O)cc1-n1c(C)cc(OCc2ccc(F)cc2F)c(Br)c1=O`, the “%Inh” value rises from 0% to 17%.

`COc1ccc(Nc2nccc(N3CCC(NC(=O)Nc4cc(C)ccc4C)C3)n2)cc1` (stereo not drawn) [GSK1379741] and `COc1ccc(S(=O)(=O)NC2CCN(c3cc(C)nc(Nc4cccc(C#N)c4)n3)CC2)cc1.O=C(O)C(F)(F)F` [GSK1653539] are the same in “%Inh” value: 0% for the first, 0% for the second.

Going from `Cl.Nc1ncnc2occ(-c3ccc(NC(=O)Nc4cc(C(F)(F)F)ccc4F)cc3)c12` [SB-707548] to `O=C(Nc1cccc(-c2nn3ncccc3c2-c2ccnc(Nc3cccc(C(F)(F)F)c3)n2)c1)c1c(F)cccc1F` [GSK299495], the “%Inh” value falls from 4% to 0%.

`Nc1nc(-c2ccc3c(N)n[nH]c3c2)cc(N2CCCC2)n1` [GSK2227430] and `Cc1cn2c(=O)cc(N3CCOCC3)nc2n1Cc1cccc(Cl)c1Cl` [GSK2334006] are the same in “%Inh” value: 0% for the first, 0% for the second.

Compared with `CN(C1=C(c2ccccc2)C(=O)NC1=O)c1ccccc1` [SB-334860], `Cc1cccc(-c2nc(Nc3ccc4ncsc4c3)c3ccccc3n2)n1` [GW867588] is lower in “%Inh” value: 11% for the first, 7% for the second.

First: CN1c2ccc(CNc3ccc(F)cc3)cc2-c2c(cnn2C)S1(=O)=O
Second: CN1c2ccc(NCc3ccc(F)cc3)cc2-c2c(cnn2C)S1(=O)=O
The “%Inh” value of the first is lower: 0% for the first, 25% for the second.

Going from `O=c1cc(N2CCOCC2)nc2n(Cc3cccc(Cl)c3Cl)c(C3CC3)nn12` [GSK2358994] to `Fc1ccc(-c2ncn(CCCN3CCOCC3)c2-c2cccnc2)cc1` [SB-211743], the “%Inh” value falls from 7% to 6%.

`CCc1ccnc(/C=C/c2n[nH]c3cc(Sc4ccccc4C(=O)NC)ccc23)c1` and `O=C(NCCNc1ccnc(Nc2ccc(F)cc2)n1)c1cc2ccccc2s1` [GSK1379874] are the same in “%Inh” value: 0% for the first, 0% for the second.

`Nc1nccc(-c2c(-c3ccc(F)cc3)ncn2C2CCN(CC(F)(F)F)CC2)n1` [SB-236560] and `NCC(NC(=O)c1cc(-c2cn[nH]c2)c(-c2ccnc3[nH]ccc23)s1)c1ccccc1.O=C(O)C(F)(F)F.O=C(O)C(F)(F)F` (stereo not drawn) [GSK1325775] are the same in “%Inh” value: 0% for the first, 0% for the second.

Tested on: T2, DCAMKL3
T2 construct: gene DCLK3
Conditions: concentration: 1 μM, replicates: in singlicate; n = 1

Compared with `COc1cc2c(cc1OC[C@@H](O)CO)ncc1c3ccc(C#N)cc3[nH]c21`, `COc1cc2c(cc1OCCN1CCN(C)CC1)ncc1c3ccc(C#N)cc3[nH]c21` is higher in “%Inh” value: 34% for the first, 100% for the second.

Compared with `COc1ccc(Nc2ncc(C#N)c(Nc3ccccc3C(N)=O)n2)cc1N1CCN(C)CC1.Cl` [GSK1558669], `Cc1ccc(NC(=O)c2ccnc(N3CCN(C)CC3)c2)cc1-c1ccc(C(=O)NCC2CC2)cc1` [GW775604] is lower in “%Inh” value: 99.6% for the first, 0% for the second.

`Cc1cccc(-c2nc(-c3ccc(S(C)(=O)=O)cc3)sc2-c2ccncc2)c1` and `N#Cc1ccc(-c2cc(-c3c[nH]nc3-c3ccccn3)ccn2)cc1` [GW693028] are the same in “%Inh” value: 0% for the first, 0% for the second.

First: COc1cc(Nc2nccc(N3CCC(NC(=O)c4cccc(NC(C)=O)c4)C3)n2)cc(OC)c1OC (stereo not drawn) [GSK1379754]
Second: COc1ccc(Nc2nccc(N3CCC(NC(=O)Nc4cc(C)ccc4C)C3)n2)cc1 (stereo not drawn) [GSK1379741]
The “%Inh” value of the first is lower: 0% for the first, 4% for the second.

Going from `CSc1ccc(-c2cc3ncnc(SCC(=O)O)c3s2)cc1` to `COc1ccc(COc2cc(-n3cnc4ccccc43)sc2C(N)=O)cc1` [GSK1024304], the “%Inh” value falls from 8% to 0%.

Going from `c1ccc(-c2cc(-c3c[nH]nc3-c3ccccn3)ccn2)cc1` [GW576604] to `O=C(c1ccc(-c2cc(-c3c[nH]nc3-c3ccccn3)ccn2)cc1)N1CCOCC1` [GW812171], the “%Inh” value falls from 12% to 0%.

`O=C(Nc1n[nH]c2cc(-c3cccc(F)c3)ccc12)C1CC1` [SB-735464] and `Nc1nc(-c2ccc3c(N)n[nH]c3c2)cc(N2CCCC2)n1` [GSK2227430] are the same in “%Inh” value: 0% for the first, 0% for the second.

First: Cc1c(Cn2c(C)nn3c(=O)cc(N4CCOC(C)C4)nc23)cccc1C(F)(F)F (stereo not drawn) [GSK2344444]
Second: O=c1cc(N2CCOCC2)nc2n(Cc3cccc(Cl)c3Cl)c(C3CC3)nn12 [GSK2358994]
The “%Inh” value of the first is higher: 21% for the first, 17% for the second.

First: Cc1nnc(-c2ccc3ncc(-c4ccc(S(C)=O)cc4)n3c2)o1 (stereo not drawn)
Second: CN(C(=O)c1ccc(-c2cc(-c3c[nH]nc3-c3ccccn3)ccn2)cc1)C1CCOCC1 [GW810083]
The “%Inh” value of the first is lower: 0% for the first, 19% for the second.

Compared with `Fc1ccc(-c2ncn(CCCN3CCOCC3)c2-c2ccccn2)cc1` [SB-211742], `Fc1ccc(-c2ncn(CCCN3CCOCC3)c2-c2cccnc2)cc1` [SB-211743] is lower in “%Inh” value: 12% for the first, 3% for the second.

First: CC(=O)Nc1ccc(COc2ccc(Nc3ccnc4cc(-c5ccccn5)ccc34)cc2)cc1.Cl [GW440148]
Second: Cc1cccc(-c2nc(Nc3ccc4ncsc4c3)c3ccccc3n2)n1 [GW867588]
The “%Inh” value of the first is higher: 9% for the first, 0% for the second.

Compared with `O=C(NOCC1CC1)c1ccc(F)c(F)c1Nc1ccc(I)cc1Cl`, `Cc1ccc(C(=O)NCC(N)=O)cc1-n1c(C)cc(OCc2ccc(F)cc2F)c(Br)c1=O` is higher in “%Inh” value: 0% for the first, 19% for the second.

Compared with `Cl.Nc1ncnc2occ(-c3ccc(NC(=O)Nc4cc(C(F)(F)F)ccc4F)cc3)c12` [SB-707548], `O=C(Nc1cccc(-c2nn3ncccc3c2-c2ccnc(Nc3cccc(C(F)(F)F)c3)n2)c1)c1c(F)cccc1F` [GSK299495] is higher in “%Inh” value: 0% for the first, 4% for the second.

Going from `CN(C1=C(c2ccccc2)C(=O)NC1=O)c1ccccc1` [SB-334860] to `CCc1ccnc(/C=C/c2n[nH]c3cc(Sc4ccccc4C(=O)NC)ccc23)c1`, the “%Inh” value rises from 0% to 8%.

Going from `CN1c2ccc(CNc3ccc(F)cc3)cc2-c2c(cnn2C)S1(=O)=O` to `CN1c2ccc(NCc3ccc(F)cc3)cc2-c2c(cnn2C)S1(=O)=O`, the “%Inh” value rises from 0% to 9%.

Compared with `COc1ccc(S(=O)(=O)NC2CCN(c3cc(C)nc(Nc4cccc(C#N)c4)n3)CC2)cc1.O=C(O)C(F)(F)F` [GSK1653539], `Nc1nccc(-c2c(-c3ccc(F)cc3)ncn2C2CCN(CC(F)(F)F)CC2)n1` [SB-236560] is lower in “%Inh” value: 34% for the first, 18% for the second.

`Cc1cn2c(=O)cc(N3CCOCC3)nc2n1Cc1cccc(Cl)c1Cl` [GSK2334006] and `O=C(NCCNc1ccnc(Nc2ccc(F)cc2)n1)c1cc2ccccc2s1` [GSK1379874] are the same in “%Inh” value: 0% for the first, 0% for the second.

`NCC(NC(=O)c1cc(-c2cn[nH]c2)c(-c2ccnc3[nH]ccc23)s1)c1ccccc1.O=C(O)C(F)(F)F.O=C(O)C(F)(F)F` (stereo not drawn) [GSK1325775] was tested, and the “%Inh” value was 0%.
